Compounds with a hit are over-represented: about 12% of the library has one in this group of screens.
BAZ2B block: qHTS Assay for Inhibitors of BAZ2B | Potency, µM (top dose mostly 114 µM), inactives show at the top dose activity change, negative = inhibition, usual class: inhibitors | AID 504333, 2011 | hit rate 4.4% among 360,000 | AlphaScreen BAZ2B-H3K14Ac peptide displacement; also: potency is read from the fitted curve at half-maximal effect; % is scaled to controls: 0 for no effect and ±100 for the full control effect; nearly all actives have a fitted effect of over 60% in size
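AlphaScreen displacement: compounds (up to 110uM) incubated 30 min at room temperature with a preformed 50 nM BAZ2B/50 nM biotinylated H3K14Ac peptide complex in PBS pH 7.4 with Tween-20. Donor and acceptor beads at 10 ug/mL final added, 20 min light-protected before reading.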
JMJD2A Tudor inh: qHTS Assay for Inhibitors of JMJD2A-Tudor Domain; AlphaScreen JMJD2A-Tudor / H3K4me3 peptide binding; AID 504339, 2011; Lysine-specific demethylase 4A (Homo sapiens), O75164; hit rate 4.4% among 390,000; Potency, µM (series often up to 114 µM), for the others: at the top dose activity change, negative = inhibition, most hits filed as inhibitors; also: potency is read from the fitted curve at half-maximal effect; % is scaled to controls: 0 for no effect and ±100 for the full control effect; nearly all actives have a fitted effect of over 50% in size
PI5P4Ka inh: qHTS for Inhibitors of phosphatidylinositol 5-phosphate 4-kinase (PI5P4K). Phosphatidylinositol 5-phosphate 4-kinase type-2 alpha (Homo sapiens), P48426. PI5P4Kalpha enzyme, ADP-Glo luminescence, 60 min; active compounds read low. max response, %. hit rate 1.2% among 330,000. AID 652105, 2013; active = max response of -50% or lower; inconclusive = between -30% and -50%; inactive = -30% or higher; also: value at the top dose of about 77 µM; % is scaled to controls: 0 for no effect and ±100 for the full control effect
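PI5P4Kalpha ADP-Glo assay; 5 microM ATP final; 60 min RT reaction; HEPES pH 7.4/EGTA/CHAPS, 5% DMSO; controls lacking substrate or enzyme; luminescent end-point.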
PLK1 PBD inh: qHTS for Inhibitors of PLK1-PDB (polo-like kinase 1 - polo-box domain): Primary Screen; Serine/threonine-protein kinase PLK1 (Homo sapiens), P53350; Plk1 PBD binding of FITC phosphopeptide, fluorescence polarization; Potency, µM, for inactives: max response, negative = inhibition, most hits filed as inhibitors; hit rate 2.8% among 360,000; AID 720504, 2013; also: potency is read from the fitted curve at half-maximal effect; series mostly up to about 57 µM; % is scaled to controls: 0 for no effect and ±100 for the full control effect; nearly all actives have a fitted effect of over 65% in size
G9a block: qHTS Assay for Inhibitors of Histone Lysine Methyltransferase G9a. Histone-lysine N-methyltransferase EHMT2 (Homo sapiens), Q96KQ7. G9a H3K9 monomethylation, AlphaScreen, 2 h. Potency, µM (series often up to 102 µM), inactives show top-dose activity, negative = inhibition, most hits filed as inhibitors. hit rate 8.8% among 350,000; also: potency is read from the fitted curve at half-maximal effect; % is scaled to controls: 0 for no effect and ±100 for the full control effect; nearly all actives have a fitted effect of over 75% in size
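Enzyme 20 nM + cpd, 15 min RT; add b-H3K9 pep 500 nM / SAM 20 uM; 2 h RT; anti-H3K9me1 Ab 0.5 ug/mL + SA donor / anti-rabbit acceptor beads 20 ug/mL each, 10 min; AlphaScreen read.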
HP1b chromo inh: HTS for Inhibitors of HP1-beta Chromodomain Interactions with Methylated Histone Tails; Potency, µM (series often up to 114 µM), for the others: top-dose activity change, negative = inhibition, hits mostly inhibitors; AID 540317, 2011; AlphaScreen HP1-beta / biotin-H3K9me3 peptide binding; Chromobox protein homolog 1 (Homo sapiens), P83916; hit rate 0.56% among 390,000; also: potency is read from the fitted curve at half-maximal effect; nearly all actives have a fitted effect of over 70% in size
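HP1-beta protein (50 nM final) preincubated 30 min at room temperature with biotinylated H3(1-18)K9me3 peptide (50 nM) in PBS pH 7.4, 0.01% Tween-20, then compound added for 30 min. AlphaScreen streptavidin donor/nickel chelate acceptor beads (10 ug/mL final), 30 min dark, luminescence read.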
Active calls of the source: *; ? = inconclusive; . = not tested or not shown; [ ] = dose if it differs, or a comment. Unless noted, calls follow the shape of the dose curve; as a rule, active = well fitted curve in the direction sought with a large enough effect; inconclusive = small, poorly fitted or top-dose-only effect, or another doubt; inactive = no such curve, though single readings can be large; an effect the other way counts as inactive or inconclusive.

SMILES	BAZ2B block	JMJD2A Tudor inh	PI5P4Ka inh	PLK1 PBD inh	G9a block	HP1b chromo inh
O=C(CCn1ccc2cc(S(=O)(=O)N3CCCC3)ccc21)NCc1cccc(Br)c1	3.4%	-5.2%	.	.	1.3%[59 µM]	67.1%
O=C(CN1CCCCC1)N1CCc2ccccc21	6.2%	-17.4%	-0.2	-1.0%	11.6%	21.7%
CCN(CC)CCOC(=O)c1ccc(NC(=O)CCCN2C(=O)/C(=C\c3cccs3)SC2=S)cc1	20µM*	25.1µM*	0.0	8.8%	.	?
CCOC(=O)C(Sc1nnc(-c2ccncc2)o1)C(C)=O (centres undefined)	3.1%	?	.	-10.2%	7.94µM*	9.9%
O=C(Nc1ccc2ccccc2c1)C(=O)C1C(=O)Nc2ccccc21 (centres undefined)	-2.1%	.	.	.	.	.
CCOc1cc2sc(N3CCC(C(=O)Nc4ccc(CC)cc4)CC3)nc2cc1Br	-11.2%	-17.1%	.	.	4.8%[59 µM]	17.2%
O=[N+]([O-])c1ccc(/C=C/C2=NN(c3ccccc3)C(c3ccco3)C2)o1 (centres undefined)	31.6µM*	3.16µM*	-62.3*	3.6%	31.6µM*	?
COc1ccc(CN(C)C(=O)CCNS(=O)(=O)c2ccccc2)c(OC)c1	.	.	1.7	-8.9%	.	.
O=C(CN1CCOCC1)NNC(=S)Nc1ccc(Cl)cc1	?	-13.0%	-4.4	0.0%	39.8µM*	31.1%
Cc1cc(Cl)ccc1NNC(=O)c1c(C)noc1C	-15.6%	79.4µM*	-5.0	?	2.82µM*	-7.3%
Cc1cccn2c(=O)c3cc(C(=O)NC(C)C)n(C)c3nc12	1.3%	1.3%	.	.	1.2%[59 µM]	40.5%
CCOC(=O)Cn1c2[n+](c3ccccc31)CC(O)CS2 (centres undefined)	?	44.7µM*	.	-8.5%	?	7.4%
CCCCc1ccc(N2C(=O)[C@@H]3C(CC(N)=O)NC4(C(=O)Nc5ccc(F)cc54)[C@@H]3C2=O)cc1 (some centres undefined)	0.7%	-25.2%	.	-12.6%	39.8µM*	14.8%
COc1ccccc1N1CCN(Cc2ccc(C(=O)O)cc2)CC1	-20.9%	6.2%	2.3	-13.4%	6.9%	44.8%
COc1ccccc1-c1noc(CSc2nc3ccc(C)cc3[nH]2)n1	-18.4%	-10.4%	.	.	-40.2%[59 µM]	16.3%
CCc1n[nH]c(=S)n1/N=C/C(C)=C\c1ccccc1	56.2µM*	25.1µM*	3.7	-8.4%	7.4%[0.501 µM]	14.3%
Clc1ccc2nc(-c3ccc(Br)s3)cn2c1	-2.0%	-17.2%	.	-4.9%	50.1µM*	-3.8%
C/C(=N\Nc1ncc(Cl)cc1Cl)c1ccc(N2CCOCC2)cc1	50.1µM*	-1.5%	5.4	-0.9%	56.2µM*	21.1%
CCOc1ccc2c(ccc(/C=C/c3cc(C)c4cccnc4c3O)[n+]2C)c1	.	10µM*	-84.7*	-2.5%	.	?
COc1cccc2cc(C(=O)C3=C(O)C(=O)N(CCN(C)C)C3c3ccc(F)cc3)oc12 (centres undefined)	-10.9%	-30.8%	.	-3.0%	50.1µM*	24.1%
Cc1ccccc1Cn1c(C)c(CNCCCc2ccccc2)c(C(=O)O)c1C	-18.2%	-32.2%	.	.	10.6%[59 µM]	9.3%
Cc1ccc(NC(=O)CN(C)S(=O)(=O)c2cnc[nH]2)c(C)c1	-14.9%	-10.4%	0.2	2.6%	21.2%[59 µM]	15.6%
O=C(Nc1nc(-c2cccs2)cs1)c1ccco1	-28.0%	-16.9%	-1.7	?	?	16.0%
CCN1CCN(c2ccc(S(=O)(=O)N3CCCCC3)cc2NC(=O)CC(C)c2ccccc2)CC1 (centres undefined)	-8.3%	-29.0%	-4.9	-3.7%	50.1µM*	-0.5%
CC1(C)CC(=O)C(Sc2ccccc2[N+](=O)[O-])=C(O)C1	?	-22.8%	-1.1	10.6µM*	50.1µM*	25.6%
O=S(=O)(CS(=O)(=O)Oc1ccccc1)Oc1ccccc1	.	-10.4%	-10.9	21.2µM*	.	?
COc1cc(C(=O)NC(c2ccccc2)c2ccccc2)cc(Cl)c1OC	-0.6%	-4.9%	10.4	-3.5%	24.0%[59 µM]	33.4%

Assay outcomes: PubChem, National Center for Advancing Translational Sciences (NCATS)
